# Laboratory results published in PubChem BioAssay.
# The source made the active and inactive calls.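 Rule for the calls, unless noted: active = compounds whose cell count with miR-34 switched on is under 0.7 times the count with it off; inactive = the rest.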 *1 amine or outer side, *2 acyl side, *3 side chain or, on linkers, in order; H or OH if unused. Where a SMILES comes first, the peptide text is derived from it. Bridges are numbered along the chain shown (N, C = ends). [ ]: non-standard residue; d: D form. The star is where a group is joined. ξ: configuration not given here. pTerphenylCO(4''-OnC5H11) = CCCCCOc1ccc(-c2ccc(-c3ccc(C(=O)*)cc3)cc2)cc1; ξOrn(4,5-diOH) = O=C(C(CC(O)C(O)N[*:3])N[*:1])[*:2]; ξhTyr(βξ-OH,γξ-OH) = NC(C(=O)O)C(O)C(O)c1ccc(O)cc1; ξPro(3ξ-OH,4ξ-Me) = CC1CNC(C(=O)O)C1O; Hyp = O=C(O)[CH]1C[CH](O)CN1
# Tests used:
# [1] = sensitizers of A549 cells to miR-34 induction, primary screen, imaging, A549 dox-inducible miR-34, nuclei and caspase counts (AID 1347080); conditions: A549 miR-34 inducible, Hoechst nuclei count, 48 h
# [2] = survival rescue of mitochondrial mutant cells in low glucose, primary screen, MELAS cybrids, Rieske KO mouse fibroblasts, CellTiter-Glo (AID 1508586;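 active = mean z-score across replicates of 1.96 or higher in either the MELAS or the Rieske mutant cell line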;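 note: z relative to plate mean and SD of compound and empty wells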)
# [3] = stronger effect = lower value, cell number ratio, induced over uninduced
# [4] = measured here: relative caspase fold change +Dox/-Dox
# [5] = measured here: total cells with miR-34 induction, stronger effect = lower value
# [6] = measured here: total cells without miR-34 induction
# [7] = MELAS cybrid survival, CellTiter-Glo 48 h, stronger effect = higher value
# [8] = Rieske KO mouse fibroblast survival, CellTiter-Glo 72 h
# Note: test concentration not given here.
SMILES,"fold change [1, 3]","fold change [1, 4]","cell count [1, 5]","cell count [1, 6]","z-score [2, 7]","z-score [2, 8]"
CC1CCO[C@H]2Cn3cc(C(=O)NCc4ccc(F)cc4F)c(=O)c(O)c3C(=O)N12 (some centres undefined),1 (inactive),0.731,8400,8370,-0.34 (inactive),0.66
O=C(NCc1cccc(O)c1)Nc1nc(-c2ccncc2)cs1,0.899 (inactive),0.419,2990,3330,0.152 (inactive),-1.61
CCC(CC)(NC(=O)C(C)C)C(=O)NC(CCCN=C(N)N)C(=O)NC1(C(=O)NC(c2ccc(F)cc2)c2ccc(F)cc2)CCCC1 (centres undefined),0.936 (inactive),0.709,9110,9730,-0.415 (inactive),-0.654
COC(=O)C=CC(=O)OC,0.917 (inactive),0.928,10100,11000,-0.336 (inactive),0.844
OCC1OC(c2ccc(Cl)c(Cc3ccc(OC4CCOC4)cc3)c2)C(O)C(O)C1O (centres undefined),0.997 (inactive),0.234,8710,8730,-0.39 (inactive),-0.293
CCC(=O)OCC(=O)[C@]1(OC(=O)CC)C(C)C[C@H]2[C@@H]3CCC4=CC(=O)C=C[C@]4(C)[C@]3(Cl)C(O)C[C@@]21C (some centres undefined),0.952 (inactive),0.747,5950,6250,-0.503 (inactive),-0.134
O=C1NC(=O)C(=Cc2ccc3nccc(-c4ccncc4)c3c2)S1,0.936 (inactive),0.601,1700,1820,0.995 (inactive),-1.12
CCNC(=O)Nc1ccc(-c2nc3c(c(N4CCOCC4C)n2)CCN(C2COC2)C3)cc1 (centres undefined),0.905 (inactive),0.555,2790,3080,2.89 (active),-0.834
CC(=O)OCC(=O)[C@]12N=C(C)O[C@@H]1C[C@H]1[C@@H]3CCC4=CC(=O)C=C[C@]4(C)[C@@H]3C(O)C[C@@]12C (some centres undefined),0.954 (inactive),1.27,5010,5250,-0.0832 (inactive),-0.272
CCC1OC(=O)C(C)C(OC2C[C@@](C)(OC)C(O)C(C)O2)C(C)C(OC2OC(C)CC(N(C)C)C2O)[C@@](C)(O)CC(C)[C@@H]2NC(COCCOC)OC(C2C)[C@]1(C)O (some centres undefined),0.923 (inactive),0.895,8840,9580,-0.208 (inactive),-0.128
CCC(=O)O[C@@]1(C(=O)CCl)C(C)C[C@H]2[C@@H]3CC(F)C4=CC(=O)C=C[C@]4(C)[C@]3(F)C(O)C[C@@]21C (some centres undefined),0.853 (inactive),0.626,4930,5780,-0.347 (inactive),-0.183
CN(CC1COCCO1)S(=O)(=O)Nc1ccc2ccc3ncc(-c4cnn(C)c4)cc3c(=O)c2c1 (centres undefined),0.745 (inactive),1.24,3290,4410,4.55 (active),2.15
CCC(=C(CC)c1ccc(O)cc1)c1ccc(O)cc1,0.852 (inactive),1.22,7280,8550,-0.347 (inactive),0.452
O=C(NN=Cc1ccc([N+](=O)[O-])o1)c1ccc(O)cc1,1.02 (inactive),0.454,8470,8320,-0.586 (inactive),-0.436
"CCCCCOc1ccc(-c2ccc(-c3ccc(C(=O)NC4CC(O)C(O)NC(=O)C5C(O)C(C)CN5C(=O)C(C(C)O)NC(=O)C(C(O)C(O)c5ccc(O)cc5)NC(=O)C5CC(O)CN5C(=O)C(C(C)O)NC4=O)cc3)cc2)cc1 (stereo not drawn) ({pTerphenylCO(4''-OnC5H11)}-[ξOrn(4,5-diOH)]T[Hyp][ξhTyr(βξ-OH,γξ-OH)]T[ξPro(3ξ-OH,4ξ-Me)]; lactam 1-C; configuration not given here)",0.963 (inactive),0.515,5590,5810,0.0456 (inactive),-0.136
Cc1cc(C)nc(NS(=O)(=O)c2ccc(NC(=S)NC(=O)COc3ccc(Br)cc3Cl)cc2)n1,0.955 (inactive),1.42,7550,7900,-0.302 (inactive),-3.08
CC(C)(O)C1CC[C@@](C)([C@@H]2C(O)C[C@@]3(C)[C@@H]4CC(OC5OC(CO)C(O)C(O)C5O)[C@H]5C(C)(C)C(OC6OCC(O)C(O)C6O)CC[C@@]56C[C@]46CC[C@]23C)O1 (some centres undefined),0.936 (inactive),0.796,9300,9940,-0.378 (inactive),0.478
O=C1CC(=O)c2c(Cl)c(Cl)c(Cl)c(Cl)c21,1.01 (inactive),0.472,8430,8350,-0.354 (inactive),-0.295
NCc1c[nH]c(=S)n1C1CCc2c(F)cc(F)cc2C1 (centres undefined),0.817 (inactive),2.13,7940,9720,-0.197 (inactive),-0.149
Cc1c(C(=O)Nc2ccc(N3CCC(N4CCOCC4)CC3)c(C#N)c2)cnn1-c1ccc(Cl)cc1,0.979 (inactive),0.399,1870,1910,-0.464 (inactive),-0.322
C=C1C(=O)OC2C=C(C)CCC=C(C)CCC12 (centres undefined),0.92 (inactive),0.847,7130,7760,-0.398 (inactive),-0.0875
OCc1ccccc1OC1OC(CO)C(O)C(O)C1O (centres undefined),0.944 (inactive),0.784,9350,9900,-0.348 (inactive),0.733

SMILES,"fold change [1, 3]","fold change [1, 4]","cell count [1, 5]","cell count [1, 6]","z-score [2, 7]","z-score [2, 8]"
C[C@]12C=CC(=O)C=C1CC[C@@H]1[C@H]2C(O)C[C@@]2(C)[C@H]1CC[C@@]2(O)C(=O)CO (some centres undefined),0.833 (inactive),1.24,4970,5970,-0.42 (inactive),-1.24
CC1(C)S[C@@H]2C(NC(=O)C(N)c3ccccc3)C(=O)N2C1C(=O)O (some centres undefined),0.917 (inactive),0.571,8070,8800,-0.241 (inactive),-0.225
C[C@]12C=CC(=O)N[C@@H]1CC[C@@H]1[C@H]2CC[C@]2(C)C(C(=O)Nc3cc(C(F)(F)F)ccc3C(F)(F)F)CC[C@@H]12 (some centres undefined),0.962 (inactive),0.927,6640,6910,-0.568 (inactive),0.0125
CC(NC(=O)CCc1nc2ccccc2c(=O)[nH]1)c1ccccc1 (centres undefined),0.914 (inactive),0.487,8620,9430,-0.406 (inactive),-0.138
CC(C)CC(CC(=O)NO)C(=O)NC(Cc1ccc2ccccc2c1)C(=O)NC(C)C(=O)NCCN (centres undefined),0.928 (inactive),0.561,8260,8900,-0.492 (inactive),-0.379
O=C(C=Cn1cnc(-c2cc(C(F)(F)F)cc(C(F)(F)F)c2)n1)N1CC(F)(F)C1,0.887 (inactive),0.422,1980,2230,-0.618 (inactive),-7.49
COc1c(C)c2c(c(O)c1CC=C(C)CCC(=O)OCCN1CCOCC1)C(=O)OC2,0.917 (inactive),1.06,1830,1990,0.827 (inactive),-0.579
O=CC(O)C(O)C(O)C(O)CO (centres undefined),0.892 (inactive),0.805,8030,9000,-0.158 (inactive),-0.000567
C=C1C(=O)[C@@]23C(O)[C@H]1CCC2[C@]12CO[C@]3(O)C(O)[C@@H]1C(C)(C)CCC2O (some centres undefined),0.94 (inactive),0.647,8410,8940,-0.553 (inactive),-0.438
NCCCCCNCC12CC3CC(CC(C3)C1)C2,0.991 (inactive),0.726,8590,8670,-0.291 (inactive),-0.0827
CCOC(=O)C(CCc1ccccc1)NC(C)C(=O)N1C(=O)N(C)CC1C(=O)O (centres undefined),0.891 (inactive),1.39,7920,8880,0.163 (inactive),-0.0366
Cc1c(CN2CCN(C(=O)C(C)O)CC2)sc2c(N3CCOCC3)nc(-c3cnc(N)nc3)nc12 (centres undefined),1.11 (inactive),0.549,2480,2230,2.06 (active),-2.39
C=C1CC[C@H]2[C@@](C)(CCC(O)[C@@]2(C)CO)C1CC=C1C(=O)OCC1O (some centres undefined),0.97 (inactive),0.896,6090,6280,-0.657 (inactive),-0.629
COC(=O)C(CCCN=C(N)N)NS(=O)(=O)c1ccc(C)cc1 (centres undefined),0.92 (inactive),0.589,8520,9260,-0.296 (inactive),0.752
CCOC(=O)C(CCc1ccccc1)NC(C)C(=O)N1Cc2cc(OC)c(OC)cc2CC1C(=O)O (centres undefined),0.97 (inactive),0.414,7830,8070,-0.293 (inactive),-0.111
Cn1ncnc1C1c2n[nH]c(=O)c3cc(F)cc(c23)NC1c1ccc(F)cc1 (centres undefined),0.895 (inactive),1.04,2740,3060,-0.229 (inactive),-0.124
C=C1C(=CC=C2CCC[C@]3(C)C(C(C)CCCC(C)(C)O)CC[C@@H]23)CC(O)CC1O (some centres undefined),0.915 (inactive),1.06,6550,7160,-0.468 (inactive),0.543
COc1cc(C2c3cc4c(cc3C(O[C@@H]3O[C@@H]5COC(C)O[C@H]5C(O)C3O)[C@H]3COC(=O)[C@H]23)OCO4)cc(OC)c1O (some centres undefined),0.94 (inactive),1.28,2100,2240,-0.7 (inactive),-0.559
COC1CC2CCC(C)[C@](O)(O2)C(=O)C(=O)N2CCCC[C@H]2C(=O)OC(C(C)CC2CCC(n3cnnn3)C(OC)C2)CC(=O)C(C)C=C(C)C(O)C(OC)C(=O)C(C)CC(C)C=CC=CC=C1C (some centres undefined),1.13 (inactive),0.353,5100,4500,3.99 (active),2.04
CC1COC2=C1C(=O)C(=O)c1c2ccc2c1CCCC2(C)C (centres undefined),1.09 (inactive),0.507,2070,1890,-0.382 (inactive),-0.5
CCN(CC)C(=O)C(C#N)=Cc1cc(O)c(O)c([N+](=O)[O-])c1,1.2 (inactive),1.41,8600,7190,-0.263 (inactive),-0.169
CCCCNc1ncc(C(=O)NCc2ccc(-n3ccnc3)cc2)c(NC2CCC(O)CC2)n1 (centres undefined),1.3 (inactive),0.249,2450,1880,5.49 (active),-1.88
